Screening results deposited in PubChem by National Center for Advancing Translational Sciences (NCATS).
This is a sample that favours compounds with a hit; in the whole collection about 1.5% have one here.
uPA surface inh: qHTS for Inhibitors of Cell Surface uPA Generation; Potency, µM (doses to about 38.3 µM), for the others: top-dose activity change, negative = inhibition, hits mostly inhibitors; hit rate 0.31% among 330,000; cell surface uPA generation assay, qHTS; active means well fitted inhibition curve with a large enough effect; inconclusive means small, poorly fitted or top-dose-only effect; inactive means no such curve, though single readings can be large or run the other way; tested in mouse RAW 264.7 cells; further: potency means the concentration at half of the fitted maximal effect; on the % scale 0 is the no-effect control and ±100 the full control effect; nearly all actives have a fitted effect of over 55% in size
IL-2 act: qHTS of IL-2 Activators. IL-2 activation reporter assay, cell-based qHTS; stimulated with anti-CD3/CD4/CD28 beads; in transgenic mouse T cells. activation, % (series mostly up to about 46 µM). hit rate 0.065% among 360,000. AID 652025, 2013; in the data active means activation above about 50%; inconclusive means mostly about 30% to 49%; further: 0% is about no effect
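Unstimulated transgenic mouse T cells, 750 per well, received compound and, after 60 minutes, anti-CD3/anti-CD4 bead plus anti-CD28 stimulation. EGFP and DsRed were quantified after 18 hours.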
Nrf2 ARE act: qHTS of Nrf2 Activators; AREc32 ARE-luciferase reporter (MCF7-derived line), luminescence, 24 h; Potency, µM (top dose mostly 46.1 µM), without a hit: top-dose activation, usual class: activators; hit rate 0.31% among 410,000; AID 624171, 2012; further: potency means the concentration at half of the fitted maximal effect; % of control where 0% means no effect; nearly all actives have a fitted effect of over 65% in size
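ARE-driven firefly luciferase activity in AREc32 cells measured after a 24 hr compound exposure at 37 deg C, using Steady-Glo reagent and a 30 min room-temperature hold.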
12-LOX inh: Primary qHTS assay for inhibitors of human arachidonate 12S-lipoxygenase (ALOX12): Round 2. Polyunsaturated fatty acid lipoxygenase ALOX12 (Homo sapiens), P18054. purified 12hLO, xylenol orange hydroperoxide absorbance. Potency, µM (series often up to 108 µM), for inactives: top-dose activity change, negative = inhibition, hits mostly inhibitors. hit rate 1.1% among 580,000; further: potency means the concentration at half of the fitted maximal effect; on the % scale 0 is the no-effect control and ±100 the full control effect
Target sequence (P18054 whole entry, looked up): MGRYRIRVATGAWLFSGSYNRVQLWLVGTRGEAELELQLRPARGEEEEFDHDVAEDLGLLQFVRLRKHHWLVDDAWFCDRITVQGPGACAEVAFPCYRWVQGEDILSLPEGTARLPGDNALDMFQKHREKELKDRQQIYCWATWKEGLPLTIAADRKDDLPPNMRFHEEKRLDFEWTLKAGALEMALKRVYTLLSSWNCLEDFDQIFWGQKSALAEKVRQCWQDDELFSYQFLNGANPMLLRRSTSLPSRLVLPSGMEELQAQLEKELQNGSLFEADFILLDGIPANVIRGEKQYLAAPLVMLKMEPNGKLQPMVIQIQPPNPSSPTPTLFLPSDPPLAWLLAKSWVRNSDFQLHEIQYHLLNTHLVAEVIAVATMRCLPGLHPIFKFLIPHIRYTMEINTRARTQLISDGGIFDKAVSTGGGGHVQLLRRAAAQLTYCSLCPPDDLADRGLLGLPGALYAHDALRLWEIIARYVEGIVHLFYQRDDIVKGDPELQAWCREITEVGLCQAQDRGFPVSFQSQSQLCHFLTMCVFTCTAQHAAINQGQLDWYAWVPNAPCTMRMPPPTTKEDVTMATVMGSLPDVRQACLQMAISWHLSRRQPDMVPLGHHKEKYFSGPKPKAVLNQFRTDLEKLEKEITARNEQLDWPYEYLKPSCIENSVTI
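Purified human 12hLO at 150 nM in 25 mM Hepes, 0.01% Triton X-100, pH 7.0, preincubated 15 min at room temperature with compound. Reaction started with 40 uM arachidonic acid, 30 min at room temperature. Hydroperoxide measured by Fe-xylenol orange, 573/405 nm absorbance ratio.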
Integrin act MD: qHTS for Activators of Integrin-Mediated Alleviation for Muscular Dystrophy. alpha7betagal myoblasts, beta-gal FDG fluorescence, 48 h. hit rate 0.064% among 350,000. Potency, µM (titrated, usually from 38.3 µM), for the others: at the highest dose activation, hits mostly activators;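 further: potency means the concentration at half of the fitted maximal effect; 100% = response of the positive control SU9516; nearly all actives have a fitted effect of over 60% in size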
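alpha7betagal+/- myoblasts (passage 13, 250/well) treated 48 h at 37C with compounds at 1:260 dilution of DMSO stock. Lysed, then beta-galactosidase activity read as FDG fluorescence (ex 480/em 540) after 30 min, with pre-read for autofluorescence.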
An asterisk follows results filed as active; ! = not confirmed by another sample; [ ] = dose if it differs, or a comment. Unless noted, the call rests on the fitted dose curve; in most records, active means well fitted curve in the direction sought with a large enough effect; inconclusive means small, poorly fitted or top-dose-only effect, or another doubt; inactive means no such curve, though single readings can be large; an effect the other way counts as inactive or inconclusive.

c1ccc(N2CCN(Cc3ccc4c(c3)OCO4)CC2)nc1 was read as uPA surface inh 11%, IL-2 act 0, Nrf2 ARE act -1%, 12-LOX inh inconclusive and Integrin act MD 22%.
Screening CN(C)S(=O)(=O)c1cccc(NC(=S)NC23CC4CC(CC(C4)C2)C3)c1 returned uPA surface inh -7%, IL-2 act 1, Nrf2 ARE act 2%, 12-LOX inh inconclusive and Integrin act MD -65%.
`Clc1ccccc1-c1cc(NCc2cccnc2)ncn1` gave 12-LOX inh -18%.
Screening CNC(=O)c1onc(-c2ccc(OC)cc2)c1[C@H](C)O returned 12-LOX inh 45%[176 µM].
For COc1ccc(-c2noc(C(=O)N(C)C)c2[C@H](C)O)cc1 the results were 12-LOX inh 32%[176 µM].
For O=c1/c(=C\c2ccc(O)cc2)sc2nc(-c3ccccc3)c(-c3ccccc3)n12 the results were uPA surface inh 0%, IL-2 act 99*, Nrf2 ARE act 4%, 12-LOX inh 7% and Integrin act MD 25%.
Screening CN(C)c1cc(-c2cccc(NS(C)(=O)=O)c2)ncn1 returned 12-LOX inh 35µM*.
C[N+]1(CC(=O)OC2CCCCCCCCCCC2)CCCC1 was read as uPA surface inh -5%, IL-2 act 1, Nrf2 ARE act 7%, 12-LOX inh 45µM* and Integrin act MD -44%.
`CC(=O)Nc1ccc(-c2csc(NC(C)(C)C)n2)c(F)c1` gave 12-LOX inh 11µM*.
Cc1cccc2c(=O)c(-c3ccc4c(c3)OCO4)c(NC(=O)C(C)C)oc12 was read as 12-LOX inh 32%.
For O=C(NC(=S)NC1CCCCCCCCCCC1)c1cccnc1 the results were uPA surface inh -4%, IL-2 act -3, Nrf2 ARE act 0%, 12-LOX inh 261% and Integrin act MD 4%.
Screening Cc1cc(CS(=O)(=O)CC(=O)NC2CCCCCC2)on1 returned 12-LOX inh -4%.
`NS(=O)(=O)c1ccc(NC(=S)Nc2ccn(Cc3cccc4ccccc34)n2)cc1` gave uPA surface inh -5%, IL-2 act -2, Nrf2 ARE act 11%, 12-LOX inh 22µM* and Integrin act MD -18%.
`Cc1c(C(=O)N(C)Cc2nc3ccsc3c(=O)[nH]2)cnn1-c1ccc(F)cc1F` gave 12-LOX inh 4%.
`CC1=CC(=O)C(C(C)C)=C/C1=N/OS(=O)(=O)c1ccccc1` gave uPA surface inh 4µM*, IL-2 act 0, Nrf2 ARE act inconclusive, 12-LOX inh -20% and Integrin act MD -63%.
For CC(C)N1CCC2(CC1)CN(C(=O)c1ccccn1)Cc1ccccc1O2 the results were 12-LOX inh 36%.
COc1ccc(CNc2ncc(-c3ccc(Br)cc3)n2C)cc1OC was read as uPA surface inh -5%, IL-2 act -1, Nrf2 ARE act -1%, 12-LOX inh -64% and Integrin act MD -34%.
`Cc1nn(-c2ccc(C(F)(F)F)cc2)c(C)c1[C@@H]1C=C[C@@H](NC(=O)NC(C)C)C1` gave 12-LOX inh 11µM*.
`CCCCN(Cc1ccccc1)c1ccc(C(=O)O)cc1NS(=O)(=O)c1ccc(CC(C)C)cc1` gave 12-LOX inh 14µM*.
Screening O=C(CC12CC3CC(CC(C3)C1)C2)Nc1ccc2oc(-c3cncc(Br)c3)nc2c1 returned 12-LOX inh -4%.
N#Cc1ccc(CN2C[C@@H](CO)[C@H](c3ccccn3)C2)cc1 was read as 12-LOX inh 15%.
`COCCN1C(=O)CS(=O)(=O)C12CCN(C(=O)c1ccccc1F)CC2` gave 12-LOX inh 33%.
For COc1cccc(-c2cncnc2Nc2ccccc2)c1 the results were 12-LOX inh 40µM*.
CN(C)c1ccc(C#Cc2ccc3cc(CCO)oc(=O)c3c2)cc1 was read as uPA surface inh inconclusive, IL-2 act 0, Nrf2 ARE act 4% and Integrin act MD -8%.
Screening Fc1ccc(-c2ccnn2-c2ccccc2)cc1 returned uPA surface inh 3%, IL-2 act -2, Nrf2 ARE act 0%, 12-LOX inh -3% and Integrin act MD 4.5µM*.
For COc1ccc(CNC(=O)C2(c3ccc(NS(C)(=O)=O)cc3)CCCCC2)cc1 the results were 12-LOX inh 52%.
Screening COc1ccc(-n2nnnc2SCc2cc(Cl)c3c(c2)OCCCO3)cc1 returned 12-LOX inh -15%.
CC(=O)NC1(C)CCN(Cc2ccccc2-c2ccc3ccccc3c2)C1 (configuration not stated) was read as 12-LOX inh 32µM*.
`O=C(Cc1ccsc1-c1ccccc1)NO` gave uPA surface inh -11%, IL-2 act 0, Nrf2 ARE act 15%, 12-LOX inh 16µM* and Integrin act MD 0%.
`O=C1CCN(C2CCCC2)CCCC(c2nc(-c3cccnc3)no2)CCN1` (configuration not stated) gave 12-LOX inh 22%.
`COc1ccccc1C1CCN(Cc2ccccc2)CC1` gave uPA surface inh 2%, IL-2 act -1, Nrf2 ARE act -1%, 12-LOX inh -2% and Integrin act MD -11%.
O=C(O)c1[nH]c2ccccc2c1C(c1cc(Br)ccc1O)c1c(C(=O)O)[nH]c2ccccc12 was read as uPA surface inh -4%, IL-2 act -1, Nrf2 ARE act 0%, 12-LOX inh inconclusive and Integrin act MD inconclusive.
Screening COc1ccccc1/C=C/C(=O)Nc1ccc2c(c1)OCCO2 returned uPA surface inh 4µM*, IL-2 act -1, Nrf2 ARE act 2%, 12-LOX inh -5% and Integrin act MD -1%.
`NNc1nc2sc3c(c2c(=O)[nH]1)CCc1ccccc1-3` gave uPA surface inh 5%, IL-2 act -4, Nrf2 ARE act 5%, 12-LOX inh 35µM* and Integrin act MD -7%.
For CN1C(=O)[C@H]2CN(Cc3cn[nH]c3-c3cccc(Br)c3)C[C@H]2C1=O the results were 12-LOX inh 8%.
For Cc1nc2cc(-c3ccccc3)sc2c(=O)n1N the results were uPA surface inh -11%, IL-2 act 0, Nrf2 ARE act 0%, 12-LOX inh 0% and Integrin act MD inconclusive.
